According to ChEMBL document CHEMBL3988442, “University of Dundee, Small-Polar-MMV Screening Library” (2021):

Target: T1, Aspartate--tRNA(Asp/Asn) ligase (Mycobacterium tuberculosis (strain ATCC 25618 / H37Rv)) (UniProt P9WFW3); note: in the data most compounds retested in dose-response had high values
T1 sequence (whole entry): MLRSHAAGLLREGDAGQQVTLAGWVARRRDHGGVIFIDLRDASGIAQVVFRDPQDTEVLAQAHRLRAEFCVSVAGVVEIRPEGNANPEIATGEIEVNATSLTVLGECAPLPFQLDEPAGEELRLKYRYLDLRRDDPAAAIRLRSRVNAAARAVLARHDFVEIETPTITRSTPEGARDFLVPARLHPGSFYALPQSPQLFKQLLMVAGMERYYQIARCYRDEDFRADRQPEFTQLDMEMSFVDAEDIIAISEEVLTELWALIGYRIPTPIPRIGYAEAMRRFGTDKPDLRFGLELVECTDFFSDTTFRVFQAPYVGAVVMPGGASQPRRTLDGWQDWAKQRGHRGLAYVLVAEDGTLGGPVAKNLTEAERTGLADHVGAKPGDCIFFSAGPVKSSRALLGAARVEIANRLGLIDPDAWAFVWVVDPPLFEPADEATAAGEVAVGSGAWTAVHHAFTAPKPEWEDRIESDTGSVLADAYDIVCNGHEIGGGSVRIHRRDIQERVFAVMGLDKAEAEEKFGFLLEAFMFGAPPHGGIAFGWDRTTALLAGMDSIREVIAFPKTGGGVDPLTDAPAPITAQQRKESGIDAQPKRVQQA
Assay: Assay for Asp RNA synthetase-1 from Mycobacterium tuberculosis
Type: functional
Design: scale not given: direction of the effect not stated beside the values
Conditions: 30 µM

Row | SMILES | Percent Effect
1 | COCCN1CCC(CNC(=O)c2cc(C)cc(C)c2)C1 (stereo not given) | -2.92%
2 | Cc1nc[nH]c1-c1nc2cc(S(=O)(=O)N3CCCC3)ccc2n1C | 1.21%
3 | CC(Cn1cccn1)NC(=O)NCc1ccccn1 (stereo not given) | -4.37%
4 | CN(C)Cc1nn(C)c2c1CCN(S(=O)(=O)c1cccs1)C2 | 3.37%
5 | COc1cccc(CNCCc2cc(F)cc3c2OCOC3)c1 | -4.9%
6 | CS(=O)(=O)N1CCc2c(cccc2NC(=O)CC(F)(F)F)C1 | 5.45%
7 | CC(NC(=O)c1cc(Br)c2c(c1)OCCO2)C(N)=O (stereo not given) | -2.13%
8 | COCCN1CC[C@@H]2OC[C@H](C(=O)NCc3cccs3)C[C@@H]2C1 | 2.37%
9 | O=S(=O)(C1CC1)N1CCC2(COCc3cnc(N4CCOCC4)nc32)C1 (stereo not given) | -2.06%
10 | CCOc1cc(C)nc(N2CCN(Cc3nccn3C)CC2)n1 | -4.49%
11 | CCn1c(CN2CCCC2)nnc1C1CCN(Cc2ccc(C)o2)CC1 | -0.695%
12 | Cc1cc(CN(C)C(=O)NCC(C)N2CCc3ccccc32)no1 (stereo not given) | -1.27%
13 | Cc1cc(NC(=O)CN2CCc3nn(C)c(=O)cc3C2)on1 | 11.6%
14 | CCNC(=O)c1nnn(Cc2ccccc2)c1OC | 0.29%
15 | c1cnnc(N2CCCC2CNCc2ccsc2)c1 (stereo not given) | -3.81%
16 | O=C(NCc1ccccn1)Nc1cc(C(F)(F)F)c[nH]c1=O | 1.37%
17 | c1ccc2oc(N3CCCCC3Cn3cncn3)nc2c1 (stereo not given) | -2.88%
18 | O=C1CC2(CCN(CC3CC3)C2)CN1c1ccc2c(c1)OCO2 (stereo not given) | 14.6%
19 | Cn1nc(CNC(=O)C2CCCC2)cc1C1CC1 | 0.0146%
20 | O=C(Nc1cnn(CCN2CCOCC2)c1)c1ccccn1 | -1.48%

Row | SMILES | Percent Effect
21 | Cc1ccc(C(=O)NCCS(C)(=O)=O)c(=O)[nH]1 | -3.5%
22 | CN(C)C[C@H]1OC[C@@H]2CCN(S(=O)(=O)c3cccs3)C[C@@H]21 | -0.29%
23 | CCN1CCC(NC(=O)CN2CCCC2Cn2cncn2)CC1 (stereo not given) | -1.82%
24 | O=C(COc1ccc2c(c1)CCC2)NS(=O)(=O)c1cncc(Br)c1 | 4.7%
25 | COC(=O)NCc1cc2n(n1)CCCN(C(C)=O)C2 | -4.82%
26 | CN(Cc1nnc(C2CC2)n1C)C(=O)c1ccnc(OC2CCC2)c1 | -0.39%
27 | CSc1ccc(CNC(c2ccccc2)c2nccn2C)cc1 (stereo not given) | 3.61%
28 | CCc1nc(CN(C)C2CCN(CCc3ccccn3)C2)no1 (stereo not given) | 8.1%
29 | CCN(Cc1ccc2c(c1)OCCO2)C(=O)NC(C)Cn1ccnc1 (stereo not given) | 5.58%
30 | Cc1cc(C)c(CNC(=O)NCc2ccc3c(c2)CCC3)c(=O)[nH]1 | -4.97%
31 | CCNC(=O)N1CCCC(c2noc(CC)n2)C1 (stereo not given) | -2.74%
32 | c1cnn(CC2CCCN2c2ncnc3sccc23)c1 (stereo not given) | 5.36%
33 | NC(=O)CC1CCN(C(=O)NCc2ccccc2-n2cccn2)CC1 | -3.48%
34 | COc1cccc(CN(C)S(=O)(=O)N2CCOCC2)c1 | -0.479%
35 | O=C(c1cc(=O)[nH]c(=O)[nH]1)N1CCCCC1c1nc2cc(F)ccc2[nH]1 (stereo not given) | -0.139%
36 | CC(C)NC(=O)[C@H]1C[C@@H]2[C@@H](C1)OCCN2Cc1cnn(C)c1 | 2.71%
37 | CCn1ncc(CN2CCc3c(nc(-c4cccnc4)[nH]c3=O)C2)c1C | -5.25%
38 | CN1CCN(Cc2cnc3n2CCN(Cc2cccs2)C3)CC1 | 5.52%
39 | CC(C)c1cc(NCC(O)CO)n2nccc2n1 (stereo not given) | -1.68%
40 | COC[C@@H]1CC[C@H]2[C@H](CCN2C(=O)c2ccncc2F)O1 | 3.94%

Target: Shiga toxin 2 (Escherichia coli O157:H7) (UniProt P09385+P09386)
Assay: E. coli 0.157:H7 Shiga Toxin SOP - stx2 screening assay
Type: functional
Design: scale not given: direction of the effect not stated beside the values
Conditions: 30 µM

Row | SMILES | Percent Effect
41 | COCCN1CCC(CNC(=O)c2cc(C)cc(C)c2)C1 (stereo not given) | -3.77%
42 | Cc1nc[nH]c1-c1nc2cc(S(=O)(=O)N3CCCC3)ccc2n1C | 0.151%
43 | CC(Cn1cccn1)NC(=O)NCc1ccccn1 (stereo not given) | -30.2%
44 | CN(C)Cc1nn(C)c2c1CCN(S(=O)(=O)c1cccs1)C2 | -17.1%
45 | COc1cccc(CNCCc2cc(F)cc3c2OCOC3)c1 | -27.3%
46 | CS(=O)(=O)N1CCc2c(cccc2NC(=O)CC(F)(F)F)C1 | 2.18%
47 | CC(NC(=O)c1cc(Br)c2c(c1)OCCO2)C(N)=O (stereo not given) | -4.92%
48 | COCCN1CC[C@@H]2OC[C@H](C(=O)NCc3cccs3)C[C@@H]2C1 | -14.7%
49 | O=S(=O)(C1CC1)N1CCC2(COCc3cnc(N4CCOCC4)nc32)C1 (stereo not given) | -56.7%
50 | CCOc1cc(C)nc(N2CCN(Cc3nccn3C)CC2)n1 | 5.04%
51 | CCn1c(CN2CCCC2)nnc1C1CCN(Cc2ccc(C)o2)CC1 | 1.78%
52 | Cc1cc(CN(C)C(=O)NCC(C)N2CCc3ccccc32)no1 (stereo not given) | -6.14%
53 | Cc1cc(NC(=O)CN2CCc3nn(C)c(=O)cc3C2)on1 | -13.1%
54 | CCNC(=O)c1nnn(Cc2ccccc2)c1OC | -14.9%
55 | c1cnnc(N2CCCC2CNCc2ccsc2)c1 (stereo not given) | -8.21%
56 | O=C(NCc1ccccn1)Nc1cc(C(F)(F)F)c[nH]c1=O | -24.9%
57 | c1ccc2oc(N3CCCCC3Cn3cncn3)nc2c1 (stereo not given) | -18.7%
58 | O=C1CC2(CCN(CC3CC3)C2)CN1c1ccc2c(c1)OCO2 (stereo not given) | -55.4%
59 | Cn1nc(CNC(=O)C2CCCC2)cc1C1CC1 | -25.7%
60 | O=C(Nc1cnn(CCN2CCOCC2)c1)c1ccccn1 | 19.4%

Row | SMILES | Percent Effect
61 | Cc1ccc(C(=O)NCCS(C)(=O)=O)c(=O)[nH]1 | -4.7%
62 | CN(C)C[C@H]1OC[C@@H]2CCN(S(=O)(=O)c3cccs3)C[C@@H]21 | -8.75%
63 | CCN1CCC(NC(=O)CN2CCCC2Cn2cncn2)CC1 (stereo not given) | -12.3%
64 | O=C(COc1ccc2c(c1)CCC2)NS(=O)(=O)c1cncc(Br)c1 | 4.36%
65 | COC(=O)NCc1cc2n(n1)CCCN(C(C)=O)C2 | 15.5%
66 | CN(Cc1nnc(C2CC2)n1C)C(=O)c1ccnc(OC2CCC2)c1 | 3.48%
67 | CSc1ccc(CNC(c2ccccc2)c2nccn2C)cc1 (stereo not given) | -1.22%
68 | CCc1nc(CN(C)C2CCN(CCc3ccccn3)C2)no1 (stereo not given) | -35.9%
69 | CCN(Cc1ccc2c(c1)OCCO2)C(=O)NC(C)Cn1ccnc1 (stereo not given) | -4.95%
70 | Cc1cc(C)c(CNC(=O)NCc2ccc3c(c2)CCC3)c(=O)[nH]1 | 32.4%
71 | CCNC(=O)N1CCCC(c2noc(CC)n2)C1 (stereo not given) | 17.9%
72 | c1cnn(CC2CCCN2c2ncnc3sccc23)c1 (stereo not given) | 26.3%
73 | NC(=O)CC1CCN(C(=O)NCc2ccccc2-n2cccn2)CC1 | -4.75%
74 | COc1cccc(CN(C)S(=O)(=O)N2CCOCC2)c1 | 9.56%
75 | O=C(c1cc(=O)[nH]c(=O)[nH]1)N1CCCCC1c1nc2cc(F)ccc2[nH]1 (stereo not given) | 9.59%
76 | CC(C)NC(=O)[C@H]1C[C@@H]2[C@@H](C1)OCCN2Cc1cnn(C)c1 | -17.8%
77 | CCn1ncc(CN2CCc3c(nc(-c4cccnc4)[nH]c3=O)C2)c1C | -14.2%
78 | CN1CCN(Cc2cnc3n2CCN(Cc2cccs2)C3)CC1 | -18.8%
79 | CC(C)c1cc(NCC(O)CO)n2nccc2n1 (stereo not given) | -0.898%
80 | COC[C@@H]1CC[C@H]2[C@H](CCN2C(=O)c2ccncc2F)O1 | 7.83%
